Measured values: PubChem BioAssay (EPA / NIEHS)
The source made the active and inactive calls. Rule for the calls: active = hit-call score of the fitted dose curve at least 0.9, where 1 is the maximum; inactive = score below 0.9.

How the values were obtained:
[1] = read-out: Cytochrome P450 (CYP1A1), CYP1A1 (gene 1543); test: LTEA_HepaRG_CYP1A1: Life Technologies and Expression Analysis (LTEA) Assay for Cytochrome P450 (CYP1A1) using HepaRG (AID 2283454); conditions: mRNA level, 48 h; actives raise or lower the signal
How it was run: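 Using HepaRG cultures with 0.5% DMSO as vehicle, eight-concentration exposures (max 100 uM) lasted 48 h. Transcript levels were measured by TaqMan qRT-PCR and normalized to ACTB, GAPDH and POLR2A.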

[2] = read-out: CFLAR gene, CFLAR (gene 8837); test: LTEA_HepaRG_CFLAR: Life Technologies and Expression Analysis (LTEA) Assay for CFLAR gene using HepaRG (AID 2283455); conditions: mRNA level, 48 h; actives raise or lower the signal
How it was run: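 Gain- or loss-of-signal changes in CFLAR transcript were fitted bidirectionally relative to 0.5% DMSO. Cells (HepaRG, duplicate wells) were dosed for 48 h across eight half-log concentrations topping at 100 uM; quantitation by TaqMan qRT-PCR.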

[3] = read-out: Forkhead box O1 (FOXO1), FOXO1 (gene 2308); test: LTEA_HepaRG_FOXO1: Life Technologies and Expression Analysis (LTEA) Assay for Forkhead box O1 (FOXO1) using HepaRG (AID 2283456); conditions: mRNA level, 48 h; actives raise or lower the signal
How it was run: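 Using one lot of HepaRG hepatic cells kept in 0.5% DMSO, the team applied test chemicals in duplicate, half-log dilutions from 100 uM, for 48 h. Expression, normalised to ACTB/GAPDH/POLR2A, was compared with vehicle in either direction.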

[4] = read-out: growth arrest and DNA damage 45 (GADD45A), GADD45A (gene 1647); test: LTEA_HepaRG_GADD45A: Life Technologies and Expression Analysis (LTEA) Assay for growth arrest and DNA damage 45 (GADD45A) using HepaRG (AID 2283458); conditions: mRNA level, 48 h; actives raise or lower the signal
How it was run: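 HepaRG, 48 h exposure, 8 conc. (top 100 uM, half-log steps), 0.5% DMSO vehicle, duplicates. Read-out: qRT-PCR mRNA level, housekeeping-normalized (ACTB/GAPDH/POLR2A). Curves fit bidirectionally vs DMSO baseline.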

[5] = read-out: Forkhead box O3 (FOXO3), FOXO3 (gene 2309); test: LTEA_HepaRG_FOXO3: Life Technologies and Expression Analysis (LTEA) Assay for Forkhead box O3 (FOXO3) using HepaRG (AID 2283459); conditions: mRNA level, 48 h; actives raise or lower the signal
How it was run: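 Gene-expression endpoint: FOXO3 transcript level by qRT-PCR in HepaRG cultures treated 48 h with chemicals up to 100 uM (half-log, 0.5% DMSO vehicle).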

[6] = read-out: ABC Transporter (ABCB1), ABCB1 (gene 5243); test: LTEA_HepaRG_ABCB1: Life Technologies and Expression Analysis (LTEA) Assay for ABC Transporter (ABCB1) using HepaRG (AID 2283460); conditions: mRNA level, 48 h; actives raise or lower the signal
How it was run: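 Human liver HepaRG line treated 48 h with up to 100 uM compound (eight half-log points, 0.5% DMSO); ABCB1 mRNA change fitted bidirectionally against DMSO controls.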

[7] = read-out: ABC Transporter (ABCC3), ABCC3 (gene 8714); test: LTEA_HepaRG_ABCC3: Life Technologies and Expression Analysis (LTEA) Assay for ABC Transporter (ABCC3) using HepaRG (AID 2283462); conditions: mRNA level, 48 h; actives raise or lower the signal
How it was run: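 Transcriptional change of ABCC3 in HepaRG after 48 h treatment, determined by qRT-PCR normalized to endogenous controls. Concentrations spanned eight half-log steps to 100 uM in 0.5% DMSO.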

[8] = CEETOX_H295R_TESTO: CeeTox H295R High-throughput Steroidogenesis Assay for Testosterone (TESTO) (AID 2283457); conditions: actives raise or lower the signal
Experimental: CEETOX_H295R is a cell-based, multiplexed-readout assay that uses H295R, a human adrenal gland cell line, with measurements taken at 48 hours after chemical dosing in a 96-well plate.CEETOX_H295R_TESTO is one of 23 assay component(s) measured or calculated from the CEETOX_H295R assay. It is designed to make measurements of hormone induction, a form of inducible reporter, as detected with […] by HPLC-MS-MS technology.Data from the assay component CEETOX_H295R_TESTO was analyzed into 1 assay endpoint. This assay endpoint, CEETOX_H295R_TESTO, was analyzed with bidirectional fitting relative to DMSO as the negative control and baseline of activity. Using a type of inducible reporter, gain or loss-of-signal activity using HPLC-MS-MS was used to understand synthesis of Testosterone in H295R cell line at 48hr of chemical exposure. To generalize the intended target to other relatable targets, this assay endpoint is annotated to the steroid hormone intended target family, where the subfamily is androgens.
Cell culture and media preparation procedures were conducted in accordance with OECD Test No. 456 guidelines, with minor modifications. H295R cells (ATCC CRL-2128) were expanded for 5 passages and frozen in batches in liquid nitrogen. Prior to the steroidogenesis assay, H295R cells were thawed and passed at least 4 times. The maximum passage was 10. Cells were maintained in a 1:1 mixture of DMEM/F12 supplemented with 5ml/L ITS+ Premix (BD Bioscience) and 12.5 ml/L Nu-Serum (BD Bioscience). After seeding cells into 96-well plates at 50-60% confluency, cells were allowed to adhere overnight. […] Test chemicals were incubated for 48 hours, then the medium was removed and split into 2 vials containing approximately 75uL each, and stored at -80 C prior to hormone analysis. For steroid quantification, media samples were shipped to OpAns, LLC (Durham, NC) on dry ice, and samples were thawed to room temperature prior to liquid-liquid extraction. Steroid hormones were extracted from media samples using methyl tertbutyl ether (MTBE). An extra derivatization with dansyl chloride was included for estrogen (estrone and estradiol) detection only. Steroid hormones were separated by HPLC, eluted using a reverse phase C18 gradient with electrospray positive ionization, followed by quantification by tandem mass spectrometry (MS/MS). Data were acquired on a MassHunter Workstation Acquisition version B03.01 (Agilent Technologies, Inc.) and processed using MassHunter Quantitative Analysis for QQQ. Accuracy was determined for each hormone analyte from 3 standards to determine upper and lower limits of quantification (ULOQ and LLOQ, respectively) using a 7-point standard curve. Precision and accuracy of the extraction and quantification methods were calculated as the percent relative standard deviation (%RSD) of the spiked standards and percent spiked standard recovered, respectively. […] Test medium was removed following chemical exposure, and cell viability was evaluated in the same wells by MTT. MTT procedures were as follows: after removal of test medium, 500 uL of 0.5 mg/ml of 3-[4,5-dimethylthiazol-2-y]2,5-diphenyltetrazoliumbromide solution was added to the cells. Following a 4-hour incubation at 37 C and 5% CO2 to allow formazan-crystal formation, the MTT solution was removed and blue formazan salt crystals were solubilized using 500uL anhydrous isopropanol with shaking for 20 minutes. Absorbance was read at 570 and 650nm using a Packard Fusion microplate reader. Background correction of absorbance units was used to determine percent change relative to controls. […] When a test chemical reduced cell viability to 20% - 70%, the test chemical was diluted 10-fold and re-evaluated, but if cell viability was <20%, then the test chemical was diluted 100-fold and re-evaluated. Test chemical dilutions were made until cell viability was >/=70%. MTT assays were also conducted for duplicates of all concentrations of chemicals tested in concentration-response studies. […]

[9] = read-out: growth arrest and DNA damage 45 (GADD45B), GADD45B (gene 4616); test: LTEA_HepaRG_GADD45B: Life Technologies and Expression Analysis (LTEA) Assay for growth arrest and DNA damage 45 (GADD45B) using HepaRG (AID 2283461); conditions: mRNA level, 48 h; actives raise or lower the signal
How it was run: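 Human HepaRG monolayers receive chemicals for 48 h at eight half-log concentrations, highest 100 uM, in 0.5% DMSO. Expression is measured by TaqMan qRT-PCR and normalized to ACTB, GAPDH and POLR2A.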

Measured: AC50

CCN(CC)c1ccccc1
inactive: [2] | [3] | [4] | [5] | [6] | [7]
active: [1] 50 µM

O=C(O)C1C(C(=O)O)C2(Cl)C(Cl)=C(Cl)C1(Cl)C2(Cl)Cl (stereo not given)
inactive: [1] | [2] | [3] | [4] | [5] | [6] | [7]

OCC1CO1 (stereo not given)
inactive: [1] | [2] | [3] | [4] | [5] | [6] | [7]

CCC(C)(C)c1ccc(O)cc1
inactive: [1] | [2] | [3] | [4] | [5] | [6] | [7]

CC(C)(C)OOC(C)(C)C
inactive: [1] | [2] | [3] | [4] | [5] | [6] | [7]

CCNc1nc(Cl)nc(NC(C)(C)C)n1
active: [1] 22.7 µM | [6] 7.02 µM
inactive: [2] | [3] | [8] | [4] | [5] | [7]

CC(Cc1ccc(OCC(=O)O)cc1)NCC(O)c1csc(C(F)(F)F)n1 (stereo not given)
active: [1] 0.0496 µM
inactive: [2] | [3] | [4] | [5] | [6] | [7]

c1nc[nH]n1
active: [1] 0.146 µM
inactive: [2] | [3] | [4] | [5] | [6] | [7]

CCOP(=S)(OCC)SCSCC
inactive: [2] | [3] | [4] | [5] | [6] | [7]
active: [1] 66.7 µM

O=P1(N(CCCl)CCCl)NCCCO1 (stereo not given)
active: [1] 50 µM
inactive: [2] | [3] | [4] | [5] | [6] | [7]

c1ccc2c(c1)Nc1ccccc1S2
inactive: [2] | [3] | [4] | [5] | [6] | [7]
active: [1] 86.5 µM

O=[N+]([O-])c1ccccc1
active: [1] 50 µM
inactive: [2] | [3] | [4] | [5] | [6] | [7]

CCOC(=O)c1ccccc1C(=O)OCC
active: [1] 74 µM
inactive: [2] | [3] | [4] | [5] | [6] | [7]

CCCCCCCc1ccc(O)cc1
inactive: [1] | [2] | [3] | [4] | [5] | [6] | [9] | [7]

ClC(Cl)(Cl)c1ccccc1
inactive: [1] | [2] | [3] | [4] | [5] | [6] | [7]

ClC(Cl)c1ccccc1
active: [1] 50 µM
inactive: [2] | [3] | [4] | [5] | [6] | [7]

CCCCc1ccccc1
inactive: [2] | [3] | [4] | [5] | [6] | [9] | [7]
active: [1] 75.6 µM

O=[N+]([O-])c1ccc(Cl)c(Cl)c1
inactive: [2] | [3] | [4] | [5] | [6] | [7]
active: [1] 5.16 µM

ClC1=C(Cl)C2(Cl)C3C(Cl)C(Cl)CC3C1(Cl)C2(Cl)Cl (stereo not given)
active: [1] 33.4 µM | [6] 6.37 µM
inactive: [2] | [3] | [4] | [5] | [7]

CCCN(CCC)c1c([N+](=O)[O-])cc(C(C)C)cc1[N+](=O)[O-]
active: [1] 24.5 µM | [4] 0.234 µM | [6] 50 µM | [7] 0.246 µM
inactive: [2] | [3] | [5]

Cc1ccc([N+](=O)[O-])cc1C
active: [1] 68.1 µM
inactive: [2] | [3] | [4] | [5] | [6] | [7]
